Test results reported in PubChem BioAssay (Tox21).
Results filed as inconclusive are left out. The source made the active and inactive calls. Unless noted, calls follow the shape of the full dose curve.

How the values were obtained:
[1] = qHTS assay to identify small molecule agonists of the vitamin D receptor (VDR) signaling pathway - cell viability counter screen (AID 743224; active = well fitted curve in the direction sought with a large enough effect in the repeat runs; an effect the other way counts as inactive or inconclusive; also: series mostly up to about 63 µM; % is scaled to controls: 0 for no effect and ±100 for the full control effect; nearly all actives have a fitted effect of over 50% in size)
Procedure, shortened: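 Viability is measured in the same wells as the VDR-bla reporter assay: after 16 h compound treatment and 2 h substrate loading, CellTiter-Glo is added and luminescence read 30 min later.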

[2] = qHTS assay to identify small molecule antagonists of the vitamin D receptor (VDR) signaling pathway - cell viability counter screen (AID 743225; active = well fitted curve in the direction sought with a large enough effect in the repeat runs; an effect the other way counts as inactive or inconclusive; also: % is scaled to controls: 0 for no effect and ±100 for the full control effect; nearly all actives have a fitted effect of over 50% in size)
Procedure, shortened: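 Cytotoxicity counter screen read by CellTiter-Glo luminescence (30 min, room temperature) in the same wells as the VDR-bla antagonist readout. HEK 293T VDR-UAS-bla cells had 16 h at 37C with compound and 3 nM (final) 1-alpha,25-dihydroxyvitamin D3, then 2 h with FRET substrate.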

[3] = qHTS assay to identify small molecule agonists of the NFkB signaling pathway (AID 1159509; active = well fitted curve in the direction sought with a large enough effect in the signal ratio in the repeat runs, not every such curve was filed as active; the % refers to the signal ratio; also: series mostly up to about 61 µM; % is scaled to controls: 0 for no effect and ±100 for the full control effect)
Procedure, shortened: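 NFkB-bla ME-180 cells with a beta-lactamase reporter under an NF-kB response element were plated overnight, treated with compounds in DMSO for 5 hr at 37 C, then loaded with FRET substrate for 1.5 hr at room temperature.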

[4] = qHTS assay to identify small molecule agonists of the NFkB signaling pathway - cell viability counter screen (AID 1159515); also: series mostly up to about 61 µM; % is scaled to controls: 0 for no effect and ±100 for the full control effect; nearly all actives have a fitted effect of over 55% in size
Procedure, shortened: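 Multiplexed viability readout: after the 5 hr compound exposure and 1.5 hr FRET substrate step, CellTiter-Glo reagent went into the same NFkB-bla ME-180 wells; ATP luminescence was measured after 30 min at room temperature.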

[5] = qHTS assay to identify small molecule agonists of the endoplasmic reticulum stress response signaling pathway (AID 1159516; active = well fitted activation curve with a large enough effect in the signal ratio in the repeat runs, not every such curve was filed as active; the % refers to the signal ratio; also: % is scaled to controls: 0 for no effect and ±100 for the full control effect)
Procedure, shortened: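 Tox21 10K library screened in quantitative HTS format on ESRE-bla HeLa cells, a beta-lactamase reporter under ER stress response element control; 5 hr treatment, FRET read.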

[6] = qHTS assay to identify small molecule agonists of the endoplasmic reticulum stress response signaling pathway - cell viability counter screen (AID 1159517); also: series mostly up to about 61 µM; % is scaled to controls: 0 for no effect and ±100 for the full control effect; nearly all actives have a fitted effect of over 50% in size
Procedure, shortened: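 Luminescence readout: CellTiter-Glo, 30 min RT, same wells as the ESRE-bla reporter read. HeLa ESRE-bla, 1,500 cells/well, o/n 37 C; cpd 5 hr 37 C/5% CO2.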

[7] = qHTS assay to identify small molecule antagonists of the retinoid-related orphan receptor gamma (ROR-gamma) signaling pathway - cell viability counter screen (AID 1159520; active = well fitted curve in the direction sought with a large enough effect in the repeat runs; an effect the other way counts as inactive or inconclusive; also: % is scaled to controls: 0 for no effect and ±100 for the full control effect; nearly all actives have a fitted effect of over 50% in size)
Procedure, shortened: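 Tet-on ROR gamma CHO cells (1,000/well) were plated 4 hr, given compounds in DMSO for 2 hr at 37 C, then induced with 1 uM final doxycycline for 16 hr. Viability was read as ATP by CellTiter-Glo luminescence after 30 min.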

[8] = target: Nuclear receptor ROR-gamma (Homo sapiens) (UniProt P51449); assay: qHTS assay to identify small molecule antagonists of the retinoid-related orphan receptor gamma (ROR-gamma) signaling pathway (AID 1159521; active = well fitted curve in the direction sought with a large enough effect in the repeat runs; an effect the other way counts as inactive or inconclusive)
Procedure, shortened: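 Antagonist read-out: drop in luminescence (ONE-Glo) from an RORE-LUC reporter in CHO cells with doxycycline-inducible ROR-gamma; 2 hr compound pretreatment, 1 uM doxycycline, 16 hr incubation at 37 C.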

[9] = qHTS assay to identify small molecule agonists of the AP-1 signaling pathway - cell viability counter screen (AID 1159525); also: nearly all actives have a fitted effect of over 55% in size
Procedure, shortened: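 ME-180 AP-1-bla, 2500 cells/well, Opti-MEM + 0.5% dialyzed FBS; overnight 37 °C; cpd 15-pt titration, 5 h 37 °C; CellTiter-Glo 30 min RT; luminescence read; normalised to TOAB and DMSO controls.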

[10] = qHTS assay to identify small molecule agonists of the AP-1 signaling pathway (AID 1159526); also: % is scaled to controls: 0 for no effect and ±100 for the full control effect

COC(=O)c1ccccc1C(=O)c1ccc(OCCN2CCCCC2)cc1
inactive: Potency [1] | outcome [2] | outcome [3] | outcome [4] | outcome [5] | Potency [6] | outcome [7] | outcome [8] | outcome [9] | outcome [10]

CC(C(=O)O)c1ccc2c(c1)CC(=O)c1ccccc1S2 (centres undefined)
inactive: Potency [1] | outcome [2] | outcome [3] | outcome [4] | outcome [5] | Potency [6] | outcome [7] | outcome [8] | outcome [9] | outcome [10]

C=C(C)C(=O)OCCOP(=O)(O)OCCOC(=O)C(=C)C
inactive: Potency [1] | outcome [3] | outcome [4] | outcome [5] | Potency [6] | outcome [7] | outcome [8] | outcome [9] | outcome [10]

OCCCCC(O)CO (centres undefined)
inactive: Potency [1] | outcome [2] | outcome [3] | outcome [4] | outcome [5] | Potency [6] | outcome [7] | outcome [8] | outcome [9] | outcome [10]

Cc1[nH]cnc1-c1ccc(Cl)cc1
inactive: Potency [1] | outcome [2] | outcome [3] | outcome [4] | outcome [5] | Potency [6] | outcome [7] | outcome [8] | outcome [9] | outcome [10]

CC(C)OC(=O)CCCCC(=O)OC(C)C
inactive: Potency [1] | outcome [2] | outcome [3] | outcome [4] | outcome [5] | Potency [6] | outcome [7] | outcome [8] | outcome [9] | outcome [10]

CC(C)(C)c1cc(CCC(=O)NN)cc(C(C)(C)C)c1O
inactive: outcome [3] | outcome [4] | outcome [5] | Potency [6] | outcome [7] | outcome [8] | outcome [9] | outcome [10]

CC(=O)NCCCCCC(=O)O
inactive: Potency [1] | outcome [2] | outcome [3] | outcome [4] | outcome [5] | Potency [6] | outcome [7] | outcome [8] | outcome [9] | outcome [10]

Nc1cccc(O)c1
inactive: outcome [3] | outcome [4] | outcome [5] | Potency [6] | outcome [7] | outcome [8] | outcome [9] | outcome [10]

NS(=O)(=O)c1ccc(NC(=O)CCC(=O)O)cc1
inactive: Potency [1] | outcome [2] | outcome [3] | outcome [4] | outcome [5] | Potency [6] | outcome [7] | outcome [8] | outcome [9] | outcome [10]

CC(C)(C)c1n[nH]c(=S)n(N)c1=O
inactive: Potency [1] | outcome [2] | outcome [3] | outcome [4] | outcome [5] | Potency [6] | outcome [7] | outcome [8] | outcome [9] | outcome [10]

Brc1ccc(-c2ccccc2)cc1
inactive: Potency [1] | outcome [2] | outcome [3] | outcome [4] | outcome [5] | Potency [6] | outcome [7] | outcome [8] | outcome [9] | outcome [10]

CCC(CC)CO
inactive: Potency [1] | outcome [2] | outcome [3] | outcome [4] | outcome [5] | Potency [6] | outcome [7] | outcome [8] | outcome [9] | outcome [10]

CCCCCCCCCCl
inactive: outcome [2] | outcome [3] | outcome [4] | outcome [5] | Potency [6] | outcome [7] | outcome [8] | outcome [9] | outcome [10]

CCC(C)(CCC(C)C)C(=O)O (centres undefined)
inactive: Potency [1] | outcome [2] | outcome [3] | outcome [4] | outcome [5] | Potency [6] | outcome [7] | outcome [8] | outcome [9] | outcome [10]

CCCOC(OCCC)OCCC
inactive: Potency [1] | outcome [2] | outcome [3] | outcome [4] | outcome [5] | Potency [6] | outcome [7] | outcome [8] | outcome [9] | outcome [10]

CC(C)NCC(O)COc1cccc2[nH]ccc12 (centres undefined)
inactive: Potency [1] | outcome [2] | outcome [3] | outcome [4] | outcome [5] | Potency [6] | outcome [7] | outcome [8] | outcome [9] | outcome [10]

Nc1nnc(-c2cccc(Cl)c2Cl)c(N)n1
inactive: outcome [2] | outcome [3] | outcome [4] | outcome [5] | Potency [6] | outcome [7] | outcome [8] | outcome [9] | outcome [10]

CCOc1cc(NC(C)=O)ccc1C(=O)OC
inactive: outcome [2] | outcome [3] | outcome [4] | outcome [5] | Potency [6] | outcome [7] | outcome [8] | outcome [9] | outcome [10]

O=S(O)(O)=S
inactive: activity change, negative = cytotoxicity [1] -0.106% [at 5.95 µM] | viability change, negative = cytotoxic [2] 4.99% [at 6.95 µM] | activation [3] -0.163% [at 6.95 µM] | activity, negative = cytotoxic [4] 0.146% [at 6.95 µM] | activation [5] 0.601% [at 6.95 µM] | activity change, negative = cytotoxicity [6] -2.33% [at 6.95 µM] | activity, negative = cytotoxicity [7] 8.82% [at 8.39 µM] | activity change, negative = inhibition [8] 6.6% [at 8.39 µM] | viability change, negative = cytotoxic [9] 1.76% [at 6.97 µM] | activation [10] 11.4% [at 6.97 µM]

O=C(OCC1(COC(=O)c2cccnc2)CCCC(COC(=O)c2cccnc2)(COC(=O)c2cccnc2)C1O)c1cccnc1
inactive: Potency [1] | outcome [2] | outcome [3] | outcome [4] | outcome [5] | Potency [6] | outcome [7] | outcome [8] | outcome [9] | outcome [10]

C=CC(OCC)OCC
inactive: Potency [1] | outcome [2] | outcome [3] | outcome [4] | outcome [5] | Potency [6] | outcome [7] | outcome [8] | outcome [10]

CCCCOCCOC(=O)COc1nc(Cl)c(Cl)cc1Cl
inactive: outcome [2] | outcome [3] | outcome [4] | outcome [5] | Potency [6] | outcome [7] | outcome [8] | outcome [9] | outcome [10]

Cc1cccc(C)c1NC(=O)c1ccccc1C(=O)O
inactive: outcome [2] | outcome [3] | outcome [4] | outcome [5] | Potency [6] | outcome [7] | outcome [8] | outcome [9] | outcome [10]
